Experimental findings from PubChem BioAssay (Tox21) are described below.

Assay [1] can be described thus: A CellTox Green Cytotoxicity Assay to monitor cytotoxicity in HepG2 cells - 8 hour (AID 1224890). Further: nearly all actives have a fitted effect of over 45% in size. Put shortly: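 Fluorescent DNA-binding dye, 600 HepG2 cells/well, 5 h preincubation then compound in DMSO; same plates read at 0–40 h, 37 C.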
A short description of assay [2]: qHTS assay to identify small molecule antagonists of the estrogen receptor alpha (ER-alpha) signaling pathway using the BG1 cell line in the presence of 0.1 nM 17-beta-estradiol - cell viability counter screen (AID 1259241). Further: nearly all actives have a fitted effect of over 40% in size. Put shortly: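 VM7Luc4E2 cells (endogenous full-length ER-alpha, 4xERE-luciferase), cultured 5 days in charcoal-stripped serum, exposed to compounds with 0.1 nM 17beta-estradiol (final) for 22 hr at 37C. Viability read in same wells as live-cell protease fluorescence after 30 min.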

Assay [3] concerns the target Estrogen receptor (Homo sapiens) (UniProt P03372). Briefly: qHTS assay to identify small molecule antagonists of the estrogen receptor alpha (ER-alpha) signaling pathway using the BG1 cell line in the presence of 0.1 nM 17-beta-estradiol (AID 1259244). Further: nearly all actives have a fitted effect of over 50% in size. Summed up:
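Seeding of stripped-serum-adapted VM7Luc4E2 cells, 24 h attachment, compound transfer, then 0.1 nM final 17beta-estradiol; after 22 h incubation, ONE-Glo reagent and luminescence reading.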
(In general: In qHTS, concentration-response curves come from the screen itself.)

Assay [4] in a line: qHTS assay to identify small molecule HDAC inhibitors (AID 1259364). Further: potency means the concentration at half of the fitted maximal effect.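 Further: wild-type HCT-116 cells with endogenous class I/II HDAC activity; nearly all actives have a fitted effect of over 45% in size.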 Put shortly:
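After a 2 hr compound incubation (37C, 5% CO2), HCT-116 cells seeded at 1,500/well the day before received HDAC-Glo reagent; signal read as luminescence after 30 min at room temperature.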

Assay [5] can be described thus: qHTS assay to identify small molecule HDAC inhibitors - cell viability counter screen (AID 1259365). Further: series mostly up to about 92 µM; nearly all actives have a fitted effect of over 50% in size. Summed up: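 Wild-type HCT-116 cells, 1,500/well, cultured overnight, then compound-treated 2 h at 37 C. Viability measured as ATP luminescence with CellTiter-Glo after 30 min at room temperature.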
A short description of assay [6]: qHTS assay to identify small molecule agonists of the sonic hedgehog signaling (Shh) pathway - cell viability counter screen (AID 1259366). Further: nearly all actives have a fitted effect of over 50% in size. Put shortly:
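NIH/3T3-derived Gli1-Luc reporter cells, 2,000 per well, received compound after 4 h and were treated about 23 h at 37C. Viability measured in the same wells by CellTiter-Fluor fluorescence after 1 h.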

Assay [7] is described as follows: qHTS assay to identify small molecule agonists of the sonic hedgehog signaling (Shh) pathway (AID 1259368; calls by dose curve;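 further: NIH/3T3-derived 3T3Gli1-Luc cells carrying a stable Gli1-driven firefly luciferase reporter; series mostly up to about 92 µM; nearly all actives have a fitted effect of over 15% in size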). Put shortly: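 Stable NIH/3T3 Gli1-Luc reporter clone; 24 hr cpd exposure after a 4 hr settling period; luminescence endpoint.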
The nature of assay [8]: qHTS assay to identify small molecule antagonists of the sonic hedgehog signaling (Shh) pathway (AID 1259369; calls by dose curve; further: nearly all actives have a fitted effect of over 45% in size). Put shortly: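 Gli1 transcriptional reporter (firefly Luc) in NIH/3T3 background, conditioned-medium activated. 24hr exposure, luminescence endpoint.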
Assay [9] concerns the target Estrogen receptor beta (Homo sapiens) (UniProt Q92731). Briefly: qHTS assay to identify small molecule antagonists of the estrogen receptor beta (ER-beta) signaling pathway (AID 1259378; active means well fitted inhibition curve with a large enough effect in the signal ratio in the repeat runs, not every such curve was filed as active; the % refers to the signal ratio). Put shortly:
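ER-beta-UAS-bla HEK293T (GripTite) cells in 2% charcoal-stripped FBS medium were preincubated 6 hr at 37C, dosed with compound, then stimulated with 1 nM E2 (final) for 16 hr; beta-lactamase reporter read by B/G FRET fluorescence after 2 hr substrate loading.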

Assay [10] is described as follows: qHTS assay to identify small molecule agonists of the androgen receptor (AR) signaling pathway in the presence of an antagonist - cell viability counter screen (AID 1259379). Further: nearly all actives have a fitted effect of over 25% in size. Further: potency means the concentration at half of the fitted maximal effect. Put shortly: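 Counter screen for cell viability run in parallel with the AR agonist-mode luciferase assay. MDA-kb2 cells were co-treated with nilutamide (3.0uM final) and compounds, then incubated 16 hr at 37C, and CellTiter-Fluor fluorescence was measured.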

Assay [11] is described as follows: qHTS assay to identify small molecule agonists of the estrogen receptor beta (ER-beta) signaling pathway - cell viability counter screen (AID 1259380). Further: nearly all actives have a fitted effect of over 30% in size. Put shortly: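 In this qHTS counter screen, HEK293T cells carrying an ER-beta/UAS beta-lactamase reporter, grown in 2% charcoal-stripped FBS, received compound for 16 hr; ATP-based CellTiter-Glo luminescence was then read after 30 min at room temperature.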

The target in assay [12] is Estrogen receptor (Homo sapiens) (UniProt P03372). Briefly: qHTS assay to identify small molecule agonists of the estrogen receptor alpha (ER-alpha) signaling pathway in the presence of an antagonist (AID 1259383; calls by dose curve; further: top concentration of the series differs between compounds; nearly all actives have a fitted effect of over 15% in size). Summed up: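 ER-alpha agonism measured under antagonist challenge: 10.0nM ICI-182,780 (final) plus compound, 15 concentrations, 22hr, VM7Luc4E2 ERE-luciferase cells. Read by luminescence.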
Chain of Estrogen receptor (Homo sapiens) (P03372 whole entry, looked up): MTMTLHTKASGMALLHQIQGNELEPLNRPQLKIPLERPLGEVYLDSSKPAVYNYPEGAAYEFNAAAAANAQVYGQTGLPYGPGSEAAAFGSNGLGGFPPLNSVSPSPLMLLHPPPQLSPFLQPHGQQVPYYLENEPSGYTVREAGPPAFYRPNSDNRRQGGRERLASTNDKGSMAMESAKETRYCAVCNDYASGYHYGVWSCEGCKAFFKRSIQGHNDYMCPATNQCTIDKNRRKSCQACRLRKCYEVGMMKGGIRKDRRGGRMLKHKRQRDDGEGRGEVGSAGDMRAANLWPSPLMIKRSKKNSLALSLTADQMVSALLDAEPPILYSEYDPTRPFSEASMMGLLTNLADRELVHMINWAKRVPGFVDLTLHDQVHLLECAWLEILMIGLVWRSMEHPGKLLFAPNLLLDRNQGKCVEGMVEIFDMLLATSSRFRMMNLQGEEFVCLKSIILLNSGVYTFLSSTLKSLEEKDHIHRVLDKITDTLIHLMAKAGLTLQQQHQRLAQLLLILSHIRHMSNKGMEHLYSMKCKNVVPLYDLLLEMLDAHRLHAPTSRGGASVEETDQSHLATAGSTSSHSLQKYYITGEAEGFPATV

Assay [13] in a line: qHTS assay to identify small molecule agonists or antagonists of the thyroid stimulating hormone receptor (TSHR) signaling pathway - wild type cell line counter screen (AID 1259384; calls by dose curve). Summed up:
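Wild-type HEK293 cells were plated 18 h at 37 C/5% CO2, pin-dosed with compound plus Ro20-1724 medium, held 30 min at room temperature, then given cAMP-d2 and anti-cAMP-cryptate; fluorescence was read after 1 h. Fifteen concentrations, triplicate.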

Assay [14] deals with Estrogen receptor beta (Homo sapiens) (UniProt Q92731). Nature of the assay: qHTS assay to identify small molecule agonists of the estrogen receptor beta (ER-beta) signaling pathway (AID 1259377; active means well fitted activation curve with a large enough effect in the signal ratio in the repeat runs, not every such curve was filed as active; the % refers to the signal ratio). Put shortly: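 ER-beta-UAS-bla HEK293T cells in medium with 2% charcoal-stripped FBS were exposed to compounds for 16 h at 37C. Beta-lactamase reporter activity was read as fluorescence after 2 h with LiveBLAzer B/G FRET substrate at room temperature.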
Chain of Estrogen receptor beta (Homo sapiens) (Q92731 whole entry, looked up): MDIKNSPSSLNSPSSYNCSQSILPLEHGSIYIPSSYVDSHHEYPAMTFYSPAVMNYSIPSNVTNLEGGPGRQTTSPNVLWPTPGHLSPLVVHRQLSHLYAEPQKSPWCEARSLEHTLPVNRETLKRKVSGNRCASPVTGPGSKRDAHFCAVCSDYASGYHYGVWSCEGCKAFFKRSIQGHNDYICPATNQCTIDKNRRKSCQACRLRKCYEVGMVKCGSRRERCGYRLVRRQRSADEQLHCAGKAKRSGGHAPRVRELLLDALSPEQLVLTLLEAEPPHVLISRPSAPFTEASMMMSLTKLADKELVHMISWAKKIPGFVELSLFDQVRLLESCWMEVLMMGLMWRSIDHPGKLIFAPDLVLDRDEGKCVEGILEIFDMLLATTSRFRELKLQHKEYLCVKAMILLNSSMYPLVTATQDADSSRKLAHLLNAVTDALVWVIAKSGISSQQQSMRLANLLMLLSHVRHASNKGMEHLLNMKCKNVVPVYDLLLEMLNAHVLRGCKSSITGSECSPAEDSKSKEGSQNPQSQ

Assay [15] in a line: qHTS assay to identify small molecule antagonists of the androgen receptor (AR) signaling pathway using the MDA cell line in the presence of 0.5 nM R1881 - cell viability counter screen (AID 1259242). Further: nearly all actives have a fitted effect of over 45% in size. Summed up: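 Human breast carcinoma MDA-kb2 cells, cultured without CO2, receive compounds alongside 0.5 nM (final) R1881 agonist. After 16 hr at 37C, viability is taken as live-cell protease signal.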

The target of assay [16] is Androgen receptor (Homo sapiens) (UniProt P10275). Briefly: qHTS assay to identify small molecule antagonists of the androgen receptor (AR) signaling pathway using the MDA cell line in the presence of 0.5 nM R1881 (AID 1259243). Further: nearly all actives have a fitted effect of over 50% in size. Summed up:
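Cells: MDA-kb2 (MMTV-luc). Stimulus: 0.5 nM R1881. Time: 16 hr, 37C, no CO2. Detection: ONE-Glo luminescence after 30 min at RT.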

Assay [17] in a line: qHTS assay to identify small molecule antagonists of the sonic hedgehog signaling (Shh) pathway - cell viability counter screen (AID 1259367). Further: nearly all actives have a fitted effect of over 55% in size. Summed up:
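Conditioned medium drove Shh signaling in 3T3 Gli1-Luc cells exposed to compounds at 37C and 5% CO2. Viability was determined from CellTiter-Fluor fluorescence, with reagent incubated 1 hr after 23 hr of treatment.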

Assay [18] addresses Androgen receptor (Homo sapiens) (UniProt P10275). Nature of the assay: qHTS assay to identify small molecule agonists of the androgen receptor (AR) signaling pathway in the presence of an antagonist (AID 1259381; calls by dose curve; further: nearly all actives have a fitted effect of over 15% in size). Summed up:
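AR antagonist background: nilutamide 3.0uM final. Cell line: MDA-kb2, MMTV-driven luciferase, responsive to both AR and GR. Exposure 16hr, 37C, no CO2; ONE-Glo luminescence.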

A short description of assay [19]: qHTS assay to identify small molecule antagonists of the estrogen receptor beta (ER-beta) signaling pathway - cell viability counter screen (AID 1259382). Further: series mostly up to about 92 µM; nearly all actives have a fitted effect of over 55% in size. Summed up:
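HEK293T ER-beta-UAS-bla, 2% charcoal-stripped FBS; compounds + 1nM E2 16 hr 37C; CellTiter-Glo luminescence, 30 min RT.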

Values without a mark were called inactive. Inconclusive results are not listed. The source made the active and inactive calls. Unless noted, the call rests on the fitted dose curve; in most records, active means well fitted curve in the direction sought with a large enough effect in the repeat runs; inconclusive means weak or mixed curves; inactive means no such curve, though single readings can be large; an effect the other way counts as inactive or inconclusive.

Chain of Androgen receptor (Homo sapiens) (P10275 whole entry, looked up): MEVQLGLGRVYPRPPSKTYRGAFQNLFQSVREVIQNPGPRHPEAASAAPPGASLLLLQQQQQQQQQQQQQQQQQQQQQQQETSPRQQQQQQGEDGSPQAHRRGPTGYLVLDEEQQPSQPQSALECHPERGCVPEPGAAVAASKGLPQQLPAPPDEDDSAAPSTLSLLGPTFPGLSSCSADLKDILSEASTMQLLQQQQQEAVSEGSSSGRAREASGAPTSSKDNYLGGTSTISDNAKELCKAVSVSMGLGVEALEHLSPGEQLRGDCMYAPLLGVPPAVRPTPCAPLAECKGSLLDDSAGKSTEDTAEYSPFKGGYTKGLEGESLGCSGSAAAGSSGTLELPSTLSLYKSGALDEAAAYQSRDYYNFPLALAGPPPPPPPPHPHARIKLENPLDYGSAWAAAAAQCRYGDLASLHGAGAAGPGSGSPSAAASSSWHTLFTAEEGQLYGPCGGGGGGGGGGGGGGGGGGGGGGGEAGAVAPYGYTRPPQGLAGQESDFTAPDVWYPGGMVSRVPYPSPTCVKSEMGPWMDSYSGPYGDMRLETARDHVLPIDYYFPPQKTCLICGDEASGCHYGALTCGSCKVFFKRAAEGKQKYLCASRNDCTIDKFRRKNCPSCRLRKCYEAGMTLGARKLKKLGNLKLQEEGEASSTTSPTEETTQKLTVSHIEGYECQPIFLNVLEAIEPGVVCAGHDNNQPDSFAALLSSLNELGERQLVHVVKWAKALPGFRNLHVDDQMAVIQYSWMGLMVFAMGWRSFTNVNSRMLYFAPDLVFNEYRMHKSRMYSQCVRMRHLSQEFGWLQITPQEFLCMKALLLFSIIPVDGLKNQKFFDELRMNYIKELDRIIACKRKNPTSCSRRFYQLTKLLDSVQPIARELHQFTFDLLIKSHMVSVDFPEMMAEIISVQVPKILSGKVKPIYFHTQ

On to `C=C(C)C(=O)OCCOP(=O)(O)O`, for which the Potency result in assay [1], in assay [2], in assay [3], in assay [4], in assay [6] and in assay [7] was “inactive” in each case. The Potency result in assay [8], in assay [9], in assay [10], in assay [11] and in assay [12] was “inactive” each time. Further, the compound was called inactive in [5] and in assay [13].
In the case of `O=C(O)c1cccc(Cl)c1Cl`, the Potency entry in assay [1], in assay [2], in assay [3], in [4], in assay [6] and in [7] was “inactive” each time. Moreover, the Potency result in [8], in [9], in assay [10], in [11] and in [12] was “inactive” in each case. The compound was classed as inactive in [5], in [14] and in assay [13].
As to `CCOC(=O)c1cc(=O)c2c(OCC(COc3cccc4oc(C(=O)OCC)cc(=O)c34)OC(=O)[C@@H](N)CCCCN)cccc2o1`, the Potency entry in [1], in assay [16], in assay [4], in [6], in [17] and in assay [7] was “inactive” throughout. The Potency entry in assay [8], in assay [9], in [10], in assay [18] and in [12] was “inactive” each time. Besides, the result in [15], in assay [5], in assay [14], in [19] and in assay [13] was inactive.
Consider `CCCCCCn1c(=O)c2c(ncn2C)n(C)c1=O`, for which the Potency entry in assay [1], in [16], in assay [4], in assay [6], in assay [17] and in [7] was “inactive” throughout. For the same compound, the Potency result in assay [8], in assay [9], in [10], in [11], in assay [18] and in [12] was “inactive” in each case. Besides, the result in assay [15], in assay [5], in assay [14], in [19] and in assay [13] was inactive.
Take `NNS(=O)(=O)c1ccc(Oc2ccc(S(=O)(=O)NN)cc2)cc1`: the Potency entry in assay [1], in assay [3], in [4], in assay [6], in assay [17] and in [7] was “inactive” in each case. Also, the Potency entry in assay [8], in [9], in assay [10], in assay [11] and in [12] was “inactive” each time. The result in assay [15], in [5], in [14], in assay [19] and in assay [13] was inactive.
Take `CCOc1ccccc1N`: the Potency result in assay [1], in assay [2], in assay [4], in [6], in assay [17] and in [7] was “inactive” throughout. Moreover, the Potency result in [8] and in assay [12] was “inactive” each time. In addition, the outcome in assay [5] and in assay [13] was inactive. The Potency in assay [10] was 54.1 µM (active).
On to `CCCS(=O)c1ccc2nc(NC(=O)OC)[nH]c2c1` (stereo not given), for which the Potency entry in assay [1], in assay [16], in assay [6], in [7], in assay [8] and in assay [9] was “inactive” in each case. In addition, the Potency entry in assay [10], in [11] and in assay [18] was “inactive” in each case. For the same compound, the outcome in assay [15], in assay [5], in assay [14] and in assay [13] was inactive. The Potency in [4] was 5.96 µM (active).
Consider `Cc1c(N)cccc1N`, for which the Potency result in [1], in assay [2], in assay [4], in [6], in assay [17] and in [7] was “inactive” in each case. Further, the Potency entry in assay [8], in assay [9], in assay [10] and in [11] was “inactive” each time. The compound was classed as inactive in assay [5], in [14], in assay [19] and in [13].
